In PubChem BioAssay (NCI):
About 83,000 compounds went through this panel and 20% of them were active in at least one assay; those are over-represented in the sample as a whole.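 For each line, cells grew in 96-well plates with the test compound present at a single concentration for 48 hours.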 A number with no mark means an inactive call. Active and inactive are the calls of the source. The calls were made as follows: active = growth percent below 10; inactive = the rest.

Assays:
Experiment in all cases: NCI-60 one-dose screen, 48 h (100 = growth as untreated, 0 = no growth, -100 = all killed)
Settings in all cases: 10 µM
[1] = tested on: NCI-H23 lung
[2] = tested on: NCI-H226 lung
[3] = tested on: NCI-H322M lung
[4] = tested on: HOP-62 NSCLC
[5] = tested on: NCI-H460 lung
[6] = tested on: HOP-92 NSCLC
[7] = tested on: NCI-H522 lung
[8] = tested on: A549/ATCC NSCLC
[9] = tested on: 786-0 renal
[10] = tested on: COLO 205 colon
[11] = tested on: DU-145 prostate
[12] = tested on: K-562 leukemia
[13] = tested on: MALME-3M melanoma
[14] = tested on: MDA-MB-231 breast
[15] = tested on: RXF 393 renal
[16] = tested on: SF-268 CNS
[17] = tested on: SF-295 CNS
[18] = tested on: SF-539 CNS
[19] = tested on: UACC-257 melanoma
[20] = tested on: M14 melanoma

| Compound | growth [1] | growth [2] | growth [3] | growth [4] | growth [5] | growth [6] | growth [7] | growth [8] | growth [9] | growth [10] | growth [11] | growth [12] | growth [13] | growth [14] | growth [15] | growth [16] | growth [17] | growth [18] | growth [19] | growth [20] |
| --- | --- | --- | --- | --- | --- | --- | --- | --- | --- | --- | --- | --- | --- | --- | --- | --- | --- | --- | --- | --- |
| O=C(c1ccc(O)cc1)C1[C@H](c2ccc(Br)cc2)[C@@H](c2ccccc2)NC12C(=O)Nc1ccccc12 (stereo not given in full) | 7.68% (active) | 43.5% | 51.6% | 39.4% | 2.57% (active) | 8.1% (active) | 32.4% | 29.5% | 16.3% | -46.4% (active) | 49.1% | 35.3% | 43.6% | -40.8% (active) | -16.4% (active) | 35.5% | 29.9% | 41.2% | 75.9% | 51.7% |
| O=C(O)CCCCCCCCCCN1C(=O)/C(=C/c2cnc(-c3ccccc3)s2)SC1=S | 55.9% | 103% | 80.6% | 115% | 29.6% | 52.1% | 38.2% | 46.1% | 79.3% | 141% | 80.4% | 23.6% | 103% | 100% | 116% | 112% | 83.3% | 110% | 101% | 101% |
| CNCc1cccc2c1OCCCCCC[C@@](C)(O)CC1(CC1)S(=O)(=O)c1ccc(cc1)-c1cnc(N)c(n1)C(=O)N2 | -95.4% (active) | -75.7% (active) | -96.8% (active) | -84.3% (active) | -74.8% (active) | -67.8% (active) | -87.2% (active) | -79.5% (active) | -82.9% (active) | -89.9% (active) | -84.5% (active) | -37.5% (active) | -75.2% (active) | -92.8% (active) | -94.2% (active) | -64.2% (active) | -100% (active) | -98.9% (active) | -75% (active) | -38.6% (active) |
| O=C1Nc2ccc(Cl)cc2/C1=C/c1cccc(OCc2ccccn2)c1 | 15.4% | -21.3% (active) | 40.1% | 52.1% | -16.2% (active) | -6.11% (active) | -75.5% (active) | 40.1% | -14.4% (active) | -45.9% (active) | 6.01% (active) | 0.86% (active) | -51.9% (active) | -50.8% (active) | -31.4% (active) | 4.23% (active) | -42.4% (active) | -64.4% (active) | -0.118% (active) | -50.5% (active) |
| O=C(c1ccc(O)cc1)C1[C@H](c2ccccc2Br)[C@@H](c2ccccc2)NC12C(=O)Nc1ccc(Br)cc12 (stereo not given in full) | 46.4% | 36.5% | 55.6% | 53.2% | 31.1% | 53.3% | 0.143% (active) | 34.4% | 47.8% | 29.7% | 70.2% | 29.9% | 78.7% | 46.3% | 55.3% | 40% | 26.6% | 49.1% | 65.4% | 54.6% |
| COc1cccc(/C=N/NC(=O)c2ccc3nc(-c4ccc(Cl)cc4)[nH]c3c2)c1O | -95.2% (active) | -85.8% (active) | -81.6% (active) | -91.9% (active) | -84.4% (active) | -85.2% (active) | -83% (active) | -76.8% (active) | -90.3% (active) | -88.8% (active) | -96.1% (active) | -37.2% (active) | -96.3% (active) | -72.8% (active) | -96.5% (active) | -79% (active) | -91.3% (active) | -99% (active) | -83.8% (active) | -79.5% (active) |
| Nc1nnc(-c2c[nH]c3ccc(F)cc23)c(-c2c[nH]c3ncccc23)n1 | 86.6% | 57.9% | 61.1% | 57.4% | 50.3% | 81.8% | 52.7% | 74% | 44% | 71.8% | 82% | 31.9% | 71.6% | 39.1% | 82.8% | 80.2% | 36.6% | 30% | 105% | 63.5% |
| C=C1CCC2C3(C)COC(c4ccccc4F)OC3CCC2(C)C1C/C=C1/C(=O)OCC1O (stereo not given) | -38.8% (active) | -25.6% (active) | 14.5% | -41.7% (active) | -14.6% (active) | -37.5% (active) | -72.5% (active) | -5.16% (active) | -86.8% (active) | -56.3% (active) | -27.8% (active) | 12.3% | -76.8% (active) | -54% (active) | -68.5% (active) | 58% | -36.1% (active) | -87.5% (active) | -77.6% (active) | -54.1% (active) |
| O=C1NC(=NC2CCCCCC2)N/C1=C\c1ccc2ncoc2c1 | 19.2% | 14.9% | 24.5% | 36.8% | 20.2% | 51.3% | 12.6% | 17% | 40.6% | 9.19% (active) | 31.1% | 38.1% | 66.4% | 50.9% | -8.82% (active) | 35% | 47.5% | -2.22% (active) | 48.7% | 64.4% |
| C=C1CCC2C3(C)COC(c4cccc(F)c4)OC3CCC2(C)C1CC(O)C1=CCOC1=O (stereo not given) | 82.9% | 73.1% | 90.4% | 88.7% | 82.2% | 76.4% | 23.9% | 80.3% | 41.1% | 60.7% | 72.8% | 24.1% | 90.8% | 67.5% | 57.2% | 106% | 74.5% | 84.8% | 72.7% | 61.1% |
| O=c1oc2ccc(-c3ccc(F)cc3F)cc2c(=O)n1-c1ccc(F)c(Cl)c1 | -49.8% (active) | -24.8% (active) | -1.73% (active) | -25.9% (active) | -0.567% (active) | -22% (active) | -17.7% (active) | 8.87% (active) | 7.54% (active) | 7.64% (active) | 12.6% | 3.74% (active) | -29.1% (active) | -27.6% (active) | -19.7% (active) | 2.31% (active) | -80.3% (active) | -5.14% (active) | -15.9% (active) | 12.8% |
| O=C(CN1CCN(c2ncnc3c2cnn3-c2ccccc2)CC1)Nc1nncs1 | -55.1% (active) | 43.9% | 84.8% | -52.7% (active) | -22.1% (active) | -70.9% (active) | -79.3% (active) | -32.5% (active) | -80.9% (active) | -50.2% (active) | -96.1% (active) | 10.6% | -67.3% (active) | 29.7% | -71.3% (active) | -34.4% (active) | -31.4% (active) | -88.2% (active) | 54.3% | 4.82% (active) |
| COc1ccc(OC)c(/C=N/NC(=O)c2ccc3nc(-c4ccc(Cl)cc4)[nH]c3c2)c1 | 66.1% | 64.3% | 71.1% | 81.6% | 82.5% | 63.4% | 59.1% | 91.2% | 73.4% | 81.7% | 48% | 47.1% | 81.6% | 10.3% | 3.46% (active) | 57% | 48.1% | 54.7% | 114% | 69.1% |
| COc1ccc(NC(=O)Nc2ccc(OCC(=O)N=Nc3c(O)[nH]c4ccc([N+](=O)[O-])cc34)cc2)cc1 | 59.5% | 62.7% | 91.2% | 40.7% | 74% | 53.5% | 0.434% (active) | 99% | 73.1% | 112% | 91% | 95.7% | 94.5% | 56% | 107% | 63.7% | 100% | 73.3% | 107% | 118% |
| Brc1ccc(/C=N/Nc2ncnc3sc4c(c23)CCN(Cc2ccccc2)C4)cc1 | 91.8% | 3.93% (active) | 94.1% | 103% | 14% | 67% | 90.4% | 74.2% | 48.5% | 34.8% | 47.2% | 20.9% | 38.7% | 22.1% | 66.7% | 74.2% | 58.7% | 71.4% | 56.7% | -12.1% (active) |
